Results on 13 compounds are retold here after PubChem BioAssay (NCI).

What all share (experiment): NCI-60 one-dose screen, 48 h (100 = growth as untreated, 0 = no growth, -100 = all killed)
Experiment [1] deals with NCI-H226 lung.
In experiment [2] the test system is NCI-H322M lung. As to conditions: 10 µM unless noted.
For experiment [3], the system named is HOP-62 NSCLC.
Experiment [4] has as its system NCI-H460 lung.
For experiment [5], the system named is HOP-92 NSCLC.
Experiment [6] relates to NCI-H522 lung.
Experiment [7] has as its system A549/ATCC NSCLC.
Experiment [8] deals with 786-0 renal.
The subject of experiment [9] is COLO 205 colon.

Each structure is given as a SMILES string. Several values for one entry are separate records, joined by “and”; a condition that tells them apart may be missing. Equal values may be shown once. Compounds without any hit were thinned out: in the full panel of roughly 83,000, 20% have a hit.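 Values shown are percent growth following 48 h exposure of cells in 96-well plates to a single concentration of compound; below 10 was considered active.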 Values without a mark were called inactive. Activity calls are given as the source filed them.

For the compound `CCOC(=O)c1nnn(Cc2cc(=O)oc3c2ccc2ccccc23)c1C`, the growth in [1] (10 µM unless noted) is 105%; in experiment [2], 98%; in experiment [3] (10 µM unless noted) it was 106%; in experiment [4] (10 µM unless noted) it was 104%; in experiment [5] (10 µM unless noted) it was 98.8%; in [6] (10 µM unless noted), 96.3%. Besides, the values for the growth in experiment [7] (10 µM unless noted), in experiment [8] (10 µM unless noted) and in experiment [9] (10 µM unless noted) were 102%, 102% and 107%, respectively.
In the case of `COc1ccc(-c2nc(Cl)c3c(C)nn(-c4ccc(F)cc4)c3n2)cc1`, the growth was 103% in experiment [1] (10 µM unless noted); 105% in experiment [2]; 104% in [3] (10 µM unless noted); 108% in experiment [4] (10 µM unless noted); 101% in experiment [5] (10 µM unless noted); 97.3% in experiment [6] (10 µM unless noted). Moreover, the growth in experiment [7] (10 µM unless noted) is 90.4%; in experiment [8] (10 µM unless noted), 105%; in experiment [9] (10 µM unless noted) it was 110%.
For `OB(O)c1ccsc1-c1nc2ccc3[nH]ncc3c2c2c1CCCC2`, the growth in experiment [1] (10 µM unless noted) is 72%; in experiment [2] it was 49.9%; in [3] (10 µM unless noted) it was 52.2%; in experiment [4] (10 µM unless noted), 38.9%; in [5] (10 µM unless noted), 65.3%; in experiment [6] (10 µM unless noted), 32.2%. The growth is 46.7% in experiment [7] (10 µM unless noted), 48.6% in experiment [8] (10 µM unless noted) and 41.2% in [9] (10 µM unless noted).
Turning to `Cc1c(CC(=O)OCCO)cc(-c2ccc(Cl)cc2)n1-c1ccccc1`, the growth in experiment [1] (10 µM unless noted) was 93.9%; in experiment [2] it was 106%; in experiment [3] (10 µM unless noted), 95%; in experiment [4] (10 µM unless noted), 104%; in experiment [5] (10 µM unless noted), 97.4%; in [6] (10 µM unless noted), 82.6%. The results for the growth in experiment [7] (10 µM unless noted), in [8] (10 µM unless noted) and in [9] (10 µM unless noted) were 94%, 102% and 109%, respectively.
`C=C(CN1CC=CCC1)[C@@H]1CC[C@]2(COC(C)=O)CC[C@]3(C)[C@H](CC[C@@H]4[C@@]5(C)CC[C@H](O)C(C)(C)[C@@H]5CC[C@]43C)[C@@H]12`: the growth was 92.5% in experiment [1] (10 µM unless noted); 114% in experiment [2]; 107% in experiment [3] (10 µM unless noted); 96.3% in experiment [4] (10 µM unless noted); 92.7% in experiment [5] (10 µM unless noted); 95% in experiment [6] (10 µM unless noted). The figures for the growth in experiment [7] (10 µM unless noted), in [8] (10 µM unless noted) and in experiment [9] (10 µM unless noted) were 95.3%, 103% and 105%, respectively.
Take `COc1ccc2c(c1)CC[C@@H]1[C@@H]2CC[C@]2(C)C3C(=CCC4C(=O)N(c5ccccc5)C(=O)C43)C[C@@H]12` (stereo partly drawn): the growth in experiment [1] (10 µM unless noted) is 90.8%; in experiment [2], 103%; in experiment [3] (10 µM unless noted), 90.3%; in [4] (10 µM unless noted) it was 93.7%; in experiment [5] (10 µM unless noted) it was 99.3%; in [6] (10 µM unless noted) it was 80.1%. Also, the growth in experiment [7] (10 µM unless noted) is 92.3%; in experiment [8] (10 µM unless noted), 87.7%.
On to `O=C1OCC2=C1C(c1cccc([N+](=O)[O-])c1)c1cc3c(cc1N2CCO)CCC3` (stereo not drawn), for which the growth in [1] (10 µM unless noted) is 38.2%; in experiment [2], 37.2%; in experiment [3] (10 µM unless noted), 31.3%; in experiment [4] (10 µM unless noted), 3.63% (active); in experiment [5] (10 µM unless noted), 51.4%; in [6] (10 µM unless noted), -4.9% (active). Moreover, the growth in experiment [7] (10 µM unless noted) is 11.7%; in experiment [8] (10 µM unless noted), 25.2%; in experiment [9] (10 µM unless noted), -27.1% (active).
For the compound `CCOC(=O)c1cc2c(n1Cc1cc(OC)cc(OC)c1Br)-c1nc(NC(C)=O)sc1CCC2`, the growth in experiment [1] (10 µM unless noted) was 71.3%; in [2], 80.2%; in experiment [3] (10 µM unless noted), 80.4%; in experiment [4] (10 µM unless noted), 82.2%; in experiment [5] (10 µM unless noted) it was 46.6%; in [6] (10 µM unless noted), 53.5%. For the same compound, the growth in experiment [7] (10 µM unless noted) was 42.8%; in experiment [8] (10 µM unless noted), 78%; in experiment [9] (10 µM unless noted) it was 82.2%.
For the compound `Cc1nc2cccc(NCCCCC(=O)NO)c2c(=O)n1-c1ccccc1`, the growth in experiment [1] (10 µM unless noted) is 83.9%; in [2], 66.1%; in [3] (10 µM unless noted) it was 50.3%; in [4] (10 µM unless noted), 76.5%; in experiment [5] (10 µM unless noted), 43.3%; in [6] (10 µM unless noted) it was 43.5%. The growth in [7] (10 µM unless noted) is 78.8%; in experiment [8] (10 µM unless noted), 69.7%; in experiment [9] (10 µM unless noted) it was 62.4%.
`O=C(Nc1cc(C(F)(F)F)cc(C(F)(F)F)c1)c1cc(Cl)ccc1O`: the growth was -27.9% (active) in experiment [1] (10 µM unless noted); -3.01% (active) and 1.1% (active) in [2]; -27.3% (active) and -3.41% (active) in experiment [3] (10 µM unless noted); 0.0882% (active) and 2.21% (active) in experiment [4] (10 µM unless noted); -19.6% (active) and -14.1% (active) in [5] (10 µM unless noted); -45.5% (active) and -23% (active) in experiment [6] (10 µM unless noted). Moreover, the growth is -7.9% (active) and 5.51% (active) in [7] (10 µM unless noted); -41.1% (active) and -48.8% (active) in experiment [8] (10 µM unless noted); -83.1% (active) and -64.5% (active) in experiment [9] (10 µM unless noted).
For `O=C(/C=C/c1ccc(F)cc1)Nc1ncc(Cc2ccc(F)cc2)s1`, the growth in experiment [1] (10 µM unless noted) is 70%; in [2] it was 41.4%; in experiment [3] (10 µM unless noted), 39%; in [4] (10 µM unless noted), 17%; in experiment [5] (10 µM unless noted), 71.5%; in experiment [6] (10 µM unless noted), 19.1%. Also, the growth is 38.1% in [7] (10 µM unless noted), 46.7% in [8] (10 µM unless noted) and 23.8% in experiment [9] (10 µM unless noted).
Take `CC(=O)/C=C/c1ccc(OCc2ccc(C(C)(C)C)cc2)cc1`: the growth in [1] (10 µM) is 77.5%; in experiment [1] (100 µM) it was 38.3%; in [3] (10 µM) it was 88%; in experiment [3] (100 µM), 26.8%; in [4] (10 µM) it was 84.4%; in experiment [4] (100 µM), 24.6%. For the same compound, the growth in [5] (10 µM) is 89.5%; in experiment [5] (100 µM), -14.7% (active); in experiment [6] (10 µM), 76.1%; in [6] (100 µM), -8.78% (active); in experiment [7] (10 µM), 80.3%; in experiment [7] (100 µM), 41.8%. In addition, the growth in [8] (10 µM) is 91.9%; in experiment [8] (100 µM), 20.7%; in experiment [9] (10 µM), 78.6%; in experiment [9] (100 µM) it was -65.6% (active).
Take `COc1c(NC=O)c2c(c([N+](=O)[O-])c1OC)C(=O)OC2`: the growth in experiment [1] (10 µM unless noted) is 110% and 103%; in experiment [2], 98.1%; in experiment [3] (10 µM unless noted) it was 99.2% and 104%; in experiment [4] (10 µM unless noted) it was 115% and 99.9%; in experiment [5] (10 µM unless noted), 103% and 92.8%; in experiment [6] (10 µM unless noted), 98.7% and 112%. In addition, the growth in [7] (10 µM unless noted) was 95.8% and 101%; in [8] (10 µM unless noted), 106%; in experiment [9] (10 µM unless noted), 108% and 114%.
